The panel holds about 83,000 compounds, 20% with a hit somewhere; the sample as a whole holds those more often.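 The endpoint reported here, percent growth, reads 100 for growth as untreated, 0 for no net growth and -100 for all cells dead.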 Unmarked numbers belong to inactive results. Activity calls are given as the source filed them. Rule for the calls: active = growth percent below 10; inactive = the rest.
Tests used:
Experiment in all cases: NCI-60 one-dose screen, 48 h (100 = growth as untreated, 0 = no growth, -100 = all killed)
Conditions in all cases: 10 µM unless noted
[1] = test system: NCI-H23 lung
[2] = test system: NCI-H226 lung
[3] = test system: HOP-62 NSCLC
[4] = test system: NCI-H460 lung
[5] = test system: HOP-92 NSCLC
[6] = test system: NCI-H522 lung
[7] = test system: A549/ATCC NSCLC
[8] = test system: 786-0 renal
[9] = test system: COLO 205 colon
[10] = test system: NCI-H322M lung

Compound | growth [1] | growth [2] | growth [3] | growth [4] | growth [5] | growth [6] | growth [7] | growth [8] | growth [9] | growth [10]
CC(C)Sc1nc(NC2CC2)c(C#N)c(-c2ccccc2)n1 | 67.5% | 69.8% | 71.5% | 54.5% | 76.1% | 89.2% | 62.9% | 35% | 79.6% | –
CS(=O)(=O)c1nccc(-c2c(-c3ccc(F)c(OCc4ccc(F)cc4)c3)nc3sccn23)n1 | 99.2% | 83.7% | 68.3% | 10.3% | 23% | 53.9% | 104% | 95.1% | 109% | –
COc1cc(CNC(=O)Cc2ccccc2[N+](=O)[O-])ccc1OCC(=O)NO | 102% | – | 102% | 114% | 101% | 102% | 106% | 106% | 104% | 107%
CCCCCCCCCC[C@@H](C)[C@@H]1CC(=O)N[C@H]([C@@H](C)O)C(=O)N[C@@H](C)C(=O)N[C@H](C)C(=O)N[C@@H](CCC(N)=O)C(=O)N[C@H](Cc2ccc(O)cc2)C(=O)N[C@@H](C(C)CC)C(=O)O1 (stereo not given in full) | 35.6% | – | 73.9% | 63.6% | 43.3% | 36.1% | 47.6% | 91.8% | 66% | 89.1%
NC(=O)c1c(NC(=O)c2cccc(OC(F)(F)F)c2)sc2c1CCC(=O)C2 | 25.8% | – | 102% | 96.6% | 71.6% | 20.6% | 74.7% | 89.4% | 85.7% | 110%
O=C(NNc1nc2cc(F)cc(F)c2n2cccc12)c1ccncn1 | 17.6% | – | 13.1% | 7.43% (active) | 67.4% | -12.4% (active) | 13.4% | 7.83% (active) | 11.5% | 28.6%
CC(=O)Nc1cccc(-n2cnc3cc(-c4ccc(O)cc4)ccc32)c1 | 47.8% | – | 38.4% | 15.9% | 49.5% | – | 50.4% | 45.6% | 66.3% | 56.6%
CC(C)=CCc1c(O)c(CC=C(C)C)c2c(c1O)C(=O)C1=C[C@@H]3C[C@H]4C(C)(C)O[C@@](C/C=C(\C)C(=O)O)(C3=O)[C@@]14O2 | -59.3% (active) | – | -13.7% (active) | -41.8% (active) | -21.8% (active) | -51.4% (active) | 4.97% (active) | -27.6% (active) | -94.2% (active) | 21.7%
CCOC(=O)c1c(Nc2ccccc2)nn2c(-c3ccc(Br)cc3)ccnc12 | 64.9% | – | 47.4% | 33.9% | 28.2% | 80.9% | 56.4% | 54.3% | 80.1% | 79.1%
O=C1[C@H]2Cc3c([nH]c4ccccc34)[C@@H](c3ccc(Cl)cc3)N2C(=O)CN1C1CCN(Cc2c(Cl)cccc2Cl)CC1 | 27.7% | – | 84.9% | 86% | 21.5% | 74.6% | 87.6% | -64% (active) | 103% | 103%
N#C/C(=C\c1ccc(-c2ccc(F)cc2)o1)C(=O)Nc1ncc(Cc2ccc(Cl)cc2Cl)s1 | -37.2% (active) | – | -34.7% (active) | -74.2% (active) | 36.7% | -8.78% (active) | -48% (active) | -28.3% (active) | 66.8% | 13.8%
COc1ccc(C(=O)c2c(N)c(C#N)cn2-c2cccc(OC)c2)cc1 | 49.8% | – | 30.6% | 27.8% | 21.7% | 3.14% (active) | 42.9% | 37.5% | 25.3% | 62.6%
COc1ccc([C@H]2[C@H](O)C(=O)N2c2cc(OC)c(OC)c(OC)c2)cc1Cl | 29.9% | – | 23.1% | 1.57% (active) | -6.45% (active) | -39.7% (active) | 19.1% | 22.1% | -79.3% (active) | –
O=S(=O)(Nc1ccc(I)c(Cl)c1)c1ccc(-c2cnc(C3CC3)o2)cc1 | 33.8% | – | 29% | 12.6% | 49% | 24.7% | 50.3% | 41.7% | 12% | 46%
O=C(NNc1nc2cc(F)c(F)cc2n2cccc12)c1ncccn1 | 20.3% | – | 19.9% | 10.6% | 68.1% | 13.7% | 21.1% | 8.17% (active) | 20.5% | 28.7%
CC(C)c1nn(-c2ccccc2)c(N2CCCCC2)c1/C=N/NC(N)=S | 90.9% | – | 101% | 96.5% | 64.6% | 86.1% | 79.2% | 101% | 97% | 82.3%
O=c1oc2ccc(-c3ccc(F)cc3F)cc2c(=O)n1-c1cccc(C(F)(F)F)c1 | 0.0881% (active) | – | 15% | 4.79% (active) | -25.6% (active) | 0.254% (active) | 9.67% (active) | 14.7% | 87.3% | 3.52% (active)
CCOc1ccc2nc(NC(=O)Nc3ccccc3C)sc2c1 | 76.4% | – | 49% | 42.4% | 126% | 32.7% | 54.7% | 64.9% | 49.9% | 87%
COc1cc2c3c(n(CCCNC4CCCCC4)c(=O)c2cc1OC)-c1cc2c(cc1C3=O)OCO2 | -51.7% (active) | – | -78.9% (active) | -80.1% (active) | 91.5% | -60.5% (active) | -87.5% (active) | -82.8% (active) | -79.2% (active) | -80.3% (active)
N#C/C(=C\c1ccc2ccccc2c1)C(=O)Nc1sc2c(c1C#N)CCC2 | 99.5% | – | 106% | 104% | 81.4% | 96.7% | 98.4% | 99.6% | 115% | 113%
CCOP(=O)(OCC)OC[C@]12CCC(C)(C)C[C@H]1C1=CC[C@@H]3[C@@]4(C)C/C(=C\c5cccnc5)[C@H](OP(=O)(OCC)OCC)C(C)(C)[C@@H]4CC[C@@]3(C)[C@]1(C)CC2 | 18.3% | – | 36.8% | 10.8% | -1.51% (active) | 19.8% | 16.3% | 36.2% | -5.36% (active) | –
COC[C@@]1(C)CC[C@]2(C)CC[C@]3(C)C(=CC[C@@H]4[C@@]5(C)CCCNC(C)(C)[C@@H]5CC[C@]43C)C2C1 (stereo not given in full) | 75.4% | – | 83.9% | 29.8% | 73% | 76.7% | 55.7% | 59.1% | 22% | 89.4%
